Our source for the binding signal values is PMC11006913.

This test concerns the target T1, SIX6 (Homo sapiens, UniProt O95475 114-200, H141N).
T1 sequence: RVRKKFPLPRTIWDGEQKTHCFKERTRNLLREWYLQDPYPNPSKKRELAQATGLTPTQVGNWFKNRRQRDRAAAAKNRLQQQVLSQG
Nature of the test: PBM; 200 nM protein, PBS. As to conditions: dsDNA, one strand shown.
Turning to CGGTATCA, the binding signal is 11.3 upbm affinity estimate (log intensity, higher = more binding, comparable within an allelic series).
As for AGCGGGCC, the figure is 8.88 upbm affinity estimate (log intensity, higher = more binding, comparable within an allelic series).
As for GGCCCCGA, the figure is 8.92 upbm affinity estimate (log intensity, higher = more binding, comparable within an allelic series).
Regarding GGCGACCC, the binding signal is 9.03 upbm affinity estimate (log intensity, higher = more binding, comparable within an allelic series).
For the sequence AGGGCCCG, the binding signal was 8.98 upbm affinity estimate (log intensity, higher = more binding, comparable within an allelic series).
Regarding ACGGGCGG, the binding signal was 8.96 upbm affinity estimate (log intensity, higher = more binding, comparable within an allelic series).
As for ATGATACC, the figure is 11.6 upbm affinity estimate (log intensity, higher = more binding, comparable within an allelic series); as for TGATACCA, 11.3 upbm affinity estimate (log intensity, higher = more binding, comparable within an allelic series); as for AGTATATC, 10.9 upbm affinity estimate (log intensity, higher = more binding, comparable within an allelic series).
Consider GCCAGTCC, for which the binding signal is 8.9 upbm affinity estimate (log intensity, higher = more binding, comparable within an allelic series).
As for ATATCCCC, the figure is 10.9 upbm affinity estimate (log intensity, higher = more binding, comparable within an allelic series).
As for CCAGTGCG, the figure is 9 upbm affinity estimate (log intensity, higher = more binding, comparable within an allelic series).
As for GGCGCCCA, the figure is 8.67 upbm affinity estimate (log intensity, higher = more binding, comparable within an allelic series); as for ACCGCGCC, 8.81 upbm affinity estimate (log intensity, higher = more binding, comparable within an allelic series).
For GGCGGACC, the binding signal was 9.01 upbm affinity estimate (log intensity, higher = more binding, comparable within an allelic series).
For the sequence CGCAACCG, the binding signal was 9.23 upbm affinity estimate (log intensity, higher = more binding, comparable within an allelic series).
For the sequence AGCTCCGC, the binding signal was 8.98 upbm affinity estimate (log intensity, higher = more binding, comparable within an allelic series).
For AGTGTATC, the binding signal was 11 upbm affinity estimate (log intensity, higher = more binding, comparable within an allelic series).
As to GGCCGGAA, the binding signal is 8.94 upbm affinity estimate (log intensity, higher = more binding, comparable within an allelic series).
As for CGCAGCGC, the figure is 9.04 upbm affinity estimate (log intensity, higher = more binding, comparable within an allelic series).
The figure for CCCCGCAG is 9.03 upbm affinity estimate (log intensity, higher = more binding, comparable within an allelic series); for CAGTGGCC it is 8.99 upbm affinity estimate (log intensity, higher = more binding, comparable within an allelic series); for AGGTGGGC it is 8.88 upbm affinity estimate (log intensity, higher = more binding, comparable within an allelic series).
The figure for AGCGGCGC is 8.85 upbm affinity estimate (log intensity, higher = more binding, comparable within an allelic series); for AAGATATC it is 11.2 upbm affinity estimate (log intensity, higher = more binding, comparable within an allelic series); for GTATCAAA it is 11.4 upbm affinity estimate (log intensity, higher = more binding, comparable within an allelic series).
As to TGTATCAA, the binding signal is 11.2 upbm affinity estimate (log intensity, higher = more binding, comparable within an allelic series).
Consider CCGCCAGC, for which the binding signal is 9.07 upbm affinity estimate (log intensity, higher = more binding, comparable within an allelic series).
The figure for GCGCTGCC is 8.81 upbm affinity estimate (log intensity, higher = more binding, comparable within an allelic series); for CGTATCAC it is 11.3 upbm affinity estimate (log intensity, higher = more binding, comparable within an allelic series).
Turning to CATGATCA, the binding signal was 10.3 upbm affinity estimate (log intensity, higher = more binding, comparable within an allelic series).
As for ATATACAC, the figure is 10.9 upbm affinity estimate (log intensity, higher = more binding, comparable within an allelic series); as for CAGTATCA, 11.1 upbm affinity estimate (log intensity, higher = more binding, comparable within an allelic series).
As for AGTATCAC, the figure is 11.2 upbm affinity estimate (log intensity, higher = more binding, comparable within an allelic series); as for GCAGTGGC, 8.95 upbm affinity estimate (log intensity, higher = more binding, comparable within an allelic series); as for GATGATAC, 11.3 upbm affinity estimate (log intensity, higher = more binding, comparable within an allelic series).
As for GCCGCGGC, the figure is 8.98 upbm affinity estimate (log intensity, higher = more binding, comparable within an allelic series).
GATATCAC: the binding signal is 11.4 upbm affinity estimate (log intensity, higher = more binding, comparable within an allelic series).
GTGTATCA: the binding signal was 11.4 upbm affinity estimate (log intensity, higher = more binding, comparable within an allelic series).
As for AGCGGTGG, the binding signal is 8.96 upbm affinity estimate (log intensity, higher = more binding, comparable within an allelic series).
